# Several values for one entry are separate records, joined by “and”; a condition that tells them apart may be missing. Identical values can stand only once. Results filed as inconclusive are left out. Entries that show only a call come without a potency. Activity calls are given as the source filed them. Calls come from the whole dose curve; as a rule, active = well fitted cell-killing curve with a large enough effect; inconclusive = small, poorly fitted or top-dose-only effect; inactive = flat fitted curve, though single readings scatter.
# Legend:
# [1] = Cell Viability - LYMP2-013 (AID 970);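 note: cells exposed to compound for 24 h at 37 °C; nearly all actives have a fitted effect of over 55% in size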
# Method in brief: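 In complete culture medium, human lymphoblastoid cells were dosed for 24 hr at 37 C, with tetraoctylammonium bromide (6.4pM to 92 uM) as positive control. Viability reflects luciferase-based ATP signal; AC50 derived from concentration-response curves.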
# [2] = Cell Viability - LYMP2-015 (AID 971); note: nearly all actives have a fitted effect of over 55% in size
# Method in brief: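 AC50 values reflect Hill-model fits of ATP-based luminescence (CellTiter-Glo) from a human lymphoblastoid line, 2500 cells/well, treated 24 hr at 37 C.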
# [3] = Cell Viability - LYMP2-017 (AID 972);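 note: cells exposed to compound for 24 hours at 37 °C; nearly all actives have a fitted effect of over 55% in size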
# Method in brief: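 In this qHTS format, lymphoblastoid cells in complete medium receive test compound for a day at 37 C before ATP content is quantified by luciferase luminescence. Reported AC50 figures come from standard Hill-equation curve fitting.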
# [4] = Cell Viability - LYMP2-021 (AID 974);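 note: compound exposure lasts 24 hours at 37 °C; nearly all actives have a fitted effect of over 55% in size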
# Method in brief: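 In qHTS format, compounds are tested against 2500 lymphoblastoid cells per well for 24 h; viable cell number is inferred from ATP-driven luciferase light, and Hill-equation fitting yields AC50 values.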
# [5] = Cell Viability - LYMP2-023 (AID 975)
# Method in brief: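 In this qHTS, ATP-based luciferase luminescence (CellTiter-Glo) is quantified in human lymphoblastoid cells after 24 hr compound treatment at 37 C; tetraoctylammonium bromide serves as positive control. Concentration-response curves are Hill-fitted to give AC50.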
# [6] = Cell Viability - LYMP2-025 (AID 976);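 note: cells exposed to compound for 24 h at 37 °C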
# Method in brief: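 Luminescent ATP readout after 24 hr treatment of a human lymphoblastoid line (LYMP2-025, 2500 cells/well, 37 C). Reagent developed 30 min at room temperature; AC50 fitted with the Hill equation.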
# [7] = Cell Viability - LYMP2-002 (AID 977);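 note: compound exposure lasted 24 h at 37 °C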
# Method in brief: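 In this qHTS viability screen, 2500 human lymphoblastoid cells per well receive compound for 24 hr at 37 C, and luciferase-based ATP luminescence gives the viability signal. Tetraoctylammonium bromide serves as positive control.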
# [8] = Cell Viability - LYMP2-006 (AID 978);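 note: cells exposed to compound for 24 hours; nearly all actives have a fitted effect of over 60% in size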
# Method in brief: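 qHTS, 1536-well; 2500 cells/well, 5 hr 37 C; cpd 24 hr 37 C; CellTiter-Glo 30 min RT; luminescence. Tetraoctylammonium bromide pos. ctrl. AC50 via Hill eqn.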
# [9] = Cell Viability - LYMP2-007 (AID 979);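 note: cells exposed to compound for 24 h before reading; nearly all actives have a fitted effect of over 60% in size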
# Method in brief: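 Measured via luciferase-based ATP quantitation: lymphoblastoid cells, 24 hr compound exposure at 37 C, AC50 from Hill fits.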
# [10] = Cell Viability - LYMP2-008 (AID 980); note: nearly all actives have a fitted effect of over 60% in size
# Method in brief: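 Measured: ATP-dependent luminescence, proportional to viable cell number, in human lymphoblastoid cells treated 24 hr with compound in complete culture medium. Values are AC50s from Hill-equation modelling of qHTS titrations.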
# Potency is the fitted concentration of half-maximal effect.
SMILES,Potency [1],Potency [2],Potency [3],Potency [4],Potency [5],Potency [6],Potency [7],Potency [8],Potency [9],Potency [10]
O=CC=O,inactive,inactive,inactive,inactive,inactive,inactive,inactive,inactive,inactive,inactive
ClC=C(Cl)Cl,inactive,inactive,inactive,inactive,inactive,inactive,inactive,inactive,inactive,inactive
[Cl-].[Cl-].[Hg+2],5.01 µM (active),12.6 µM (active),1 µM (active),1.58 µM (active),10 µM (active),15.8 µM (active),20 µM (active),15.8 µM (active),6.31 µM (active),–
O=C(O)C(Cl)(Cl)Cl,inactive,inactive,inactive,inactive,inactive,inactive,inactive,inactive,inactive,inactive
O=Cc1ccco1,inactive,inactive,inactive,inactive,inactive,inactive,inactive,inactive,inactive,inactive
CCOC(=O)c1ccccc1C(=O)OCC,inactive,inactive,inactive,inactive,inactive,inactive,inactive,inactive,inactive,inactive
CCCCCCCCOC(=O)c1ccccc1C(=O)OCCCCCCCC,inactive,inactive,inactive,inactive,inactive,inactive,inactive,inactive,inactive,inactive
Oc1cc(Cl)c(Cl)cc1Cl,inactive,inactive,inactive,inactive,inactive,inactive,inactive,inactive,inactive,inactive
CC(C)Nc1ccc(Nc2ccccc2)cc1,31.6 µM (active),25.1 µM (active),25.1 µM (active),25.1 µM (active),39.8 µM (active),50.1 µM (active),25.1 µM (active),25.1 µM (active),25.1 µM (active),39.8 µM (active)
C=CCN=C=S,inactive,inactive,inactive,inactive,inactive,inactive,inactive,inactive,inactive,inactive
O=C1CCO1,inactive,inactive,inactive,inactive,inactive,inactive,inactive,inactive,inactive,inactive
O=[N+]([O-])c1ccccc1,inactive,inactive,inactive,inactive,inactive,inactive,inactive,inactive,inactive,inactive
[O]=[Cr](=[O])([OH])[O][Cr](=[O])(=[O])[OH],15.8 µM (active) and 10 µM (active),10 µM (active),12.6 µM (active),12.6 µM (active) and 10 µM (active),12.6 µM (active) and 10 µM (active),15.8 µM (active) and 12.6 µM (active),12.6 µM (active) and 15.8 µM (active) and 10 µM (active),12.6 µM (active) and 15.8 µM (active) and 10 µM (active),10 µM (active) and 12.6 µM (active) and 7.94 µM (active),12.6 µM (active) and 10 µM (active)
C[C@H]1CCC[C@H](O)CCCCCc2cc(O)cc(O)c2C(=O)O1,inactive,inactive,inactive,inactive,inactive,inactive,inactive,inactive,inactive,inactive
S=C=S,inactive,inactive,inactive,inactive,inactive,inactive,inactive,inactive,inactive,inactive
NNC(N)=O,inactive,inactive,inactive,inactive,inactive,inactive,inactive,inactive,inactive,inactive

SMILES,Potency [1],Potency [2],Potency [3],Potency [4],Potency [5],Potency [6],Potency [7],Potency [8],Potency [9],Potency [10]
ClC(Cl)(Cl)Cl,inactive,inactive,inactive,inactive,inactive,inactive,inactive,inactive,inactive,inactive
CC(C)CCON=O,inactive,inactive,inactive,inactive,inactive,inactive,inactive,inactive,inactive,inactive
O=[N+]([O-])c1ccc(F)c([N+](=O)[O-])c1,–,–,–,–,–,inactive,inactive,inactive,–,–
C[C@]12CCC(=O)C[C@@H]1CC[C@@H]1[C@@H]2CC[C@]2(C)[C@@H](O)CC[C@@H]12,inactive,inactive,inactive,inactive,inactive,inactive,inactive,inactive,inactive,inactive
O=C1C=CC(=O)C=C1,39.8 µM (active),31.6 µM (active),50.1 µM (active),31.6 µM (active),–,inactive,inactive,–,50.1 µM (active),–
Clc1ccccc1Cl,inactive,inactive,inactive,inactive,inactive,inactive,inactive,inactive,inactive,inactive
CC(C)(C)c1cc(O)ccc1O,50.1 µM (active),50.1 µM (active),50.1 µM (active),50.1 µM (active),inactive,inactive,inactive,–,inactive,inactive
C[C@H]1CC[C@@H]2[C@@H](C)[C@H]3[C@H](C[C@H]4[C@@H]5CC=C6CC(O[C@@H]7O[C@H](CO)[C@H](O)[C@H](O[C@@H]8O[C@H](CO)[C@@H](O)[C@H](O)[C@H]8O)[C@H]7O[C@H]7O[C@@H](C)[C@H](O)[C@@H](O)[C@H]7O)CC[C@]6(C)[C@H]5CC[C@]34C)N2C1 (stereo not given in full),39.8 µM (active),–,50.1 µM (active),50.1 µM (active),39.8 µM (active),39.8 µM (active),50.1 µM (active),–,50.1 µM (active),50.1 µM (active)
[O]=[Cd],inactive,inactive,inactive,inactive,inactive,inactive,inactive,inactive,inactive,inactive
O=C1C2CC=CCC2C(=O)N1SC(Cl)(Cl)Cl (stereo not given),5.01 µM (active) and 6.31 µM (active),3.98 µM (active),3.16 µM (active) and 5.01 µM (active),3.98 µM (active) and 5.01 µM (active),3.98 µM (active) and 7.94 µM (active),–,6.31 µM (active) and 10 µM (active),7.94 µM (active) and 10 µM (active),7.94 µM (active) and 5.01 µM (active),12.6 µM (active) and 10 µM (active)
ClCC1CO1 (stereo not given),inactive,inactive,inactive,inactive,inactive,inactive,inactive,inactive,inactive,inactive
COc1ccc2c(c1OC)C(=O)OC2C1c2cc3c(cc2CCN1C)OCO3 (stereo not given),inactive,inactive,inactive,inactive,inactive,inactive,inactive,inactive,inactive,inactive
COC1=CC(=O)O[C@@H](/C=C/c2ccccc2)C1,inactive,inactive,inactive,inactive,inactive,inactive,inactive,inactive,inactive,inactive
CCCCCl,inactive,inactive,inactive,inactive,inactive,inactive,inactive,inactive,inactive,inactive
O=C/C=C/c1ccccc1,inactive,inactive,inactive,inactive,inactive,inactive,inactive,inactive,inactive,inactive

# Source: PubChem BioAssay (NCATS)
